From PubChem
Rows were chosen to be rich in hits. Some 1.5% of all compounds tested hit in one or more screens of this group.
MEX-5 binding – C. elegans MEX-5 TCR-2 RNA binding activity | Q9XUB2 | MEX-5/FITC-TCR2 RNA binding, fluorescence polarization; active compounds read low | activity score (negative = inhibition of binding), % at 10 µM | 300,000 tested, 0.38% active | AID 1832;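 active = inhibition past about -25% in most replicates, and total fluorescence under double the plate's negative control median, limit read from the data; inconclusive = replicates evenly split on the limit, or fluorescence at least double controls; inactive = too little inhibition in most replicates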;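 also: 0% = DMSO and -100% = 5 µM competing unlabeled TCR2 RNA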
Target sequence (Q9XUB2 whole entry, looked up): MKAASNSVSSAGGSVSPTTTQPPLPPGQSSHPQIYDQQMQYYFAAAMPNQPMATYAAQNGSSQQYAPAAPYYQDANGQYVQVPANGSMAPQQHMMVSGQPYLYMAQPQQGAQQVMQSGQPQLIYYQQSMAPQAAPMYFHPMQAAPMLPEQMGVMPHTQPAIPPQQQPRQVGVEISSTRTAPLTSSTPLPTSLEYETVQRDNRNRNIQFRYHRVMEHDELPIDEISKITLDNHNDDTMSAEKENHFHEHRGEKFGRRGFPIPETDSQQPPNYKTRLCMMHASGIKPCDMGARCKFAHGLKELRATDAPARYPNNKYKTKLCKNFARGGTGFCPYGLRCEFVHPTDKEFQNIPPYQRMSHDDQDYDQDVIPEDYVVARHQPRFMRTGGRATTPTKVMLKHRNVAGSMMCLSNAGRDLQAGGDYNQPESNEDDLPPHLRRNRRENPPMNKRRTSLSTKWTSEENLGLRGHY
E coli Lon inh – inhibitors of E. coli Lon protease. P0A9M0. purified E. coli Lon protease, fluorescence polarization. inhibition, % at 7.94 µM. 360,000 tested, 0.42% active; in the data active = inhibition above about 13%, passing the limit was not always enough;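 also: 0% = enzyme with probe and DMSO and 100% = no enzyme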
GLD-1 TGE inh – GLD-1-TGE RNA interaction inhibition (C. elegans); Q17339; purified GLD-1 + fluorescein TGE RNA, fluorescence polarization; inhibition, % at 5.96 µM; 320,000 tested, 0.44% active; AID 2280;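 active = percent inhibition above a per-plate cutoff, the plate mean of test compounds plus 3 SD, cut at about 30% in these data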;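 also: 0% = DMSO wells with GLD-1 and probe and 100% = wells lacking GLD-1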
MCL1 BIM primary – disrupts human MCL1 binding to BIM-BH3 peptide | Q07820 | GST-MCL1 / FITC-Bim-BH3 fluorescence polarization | inhibition, % at 10.9 µM | 320,000 tested, 0.68% active;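 active = inhibition above the mean inhibition of all tested compounds plus 3 SD, set per campaign, cut at about 40% in these data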;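 also: 0% = DMSO wells and 100% = unlabeled Bim-BH3 peptide control; higher means more loss of mP so more displacement of Bim peptide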
EBV gp42 inh – EBV gp42 inhibition; inhibition, % (tested at 21.74 µM); Q1HVG2; 220,000 tested, 0.42% active; Fluorescence polarization binding assay, mP read-out; AID 1085; in the data active = inhibition above about 50%
Target sequence (Q1HVG2 whole entry, looked up): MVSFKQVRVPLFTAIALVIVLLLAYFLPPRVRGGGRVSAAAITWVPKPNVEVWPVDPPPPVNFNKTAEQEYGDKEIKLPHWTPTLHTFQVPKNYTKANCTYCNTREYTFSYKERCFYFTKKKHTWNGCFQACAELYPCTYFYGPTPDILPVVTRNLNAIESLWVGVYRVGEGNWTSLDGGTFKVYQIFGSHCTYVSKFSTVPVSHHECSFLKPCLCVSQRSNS
BCLXL inh – blocks human Bcl-xL binding to Bim BH3 peptide | Q07817 | GST-Bcl-xL / FITC-Bim BH3 peptide fluorescence polarization | 320,000 tested, 0.7% active | inhibition, % at 10.9 µM;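 active = inhibition above the mean of all tested compounds plus 3 SD, cutoff set per campaign, cut at about 30% in these data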;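 also: 0% = DMSO wells and 100% = unlabeled Bim-BH3 peptide competitor; inhibitors lower millipolarization by displacing the labeled peptide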
* marks the source's active call; other numbers are inactive results; ? = inconclusive; . = no result shown.

SMILES	MEX-5 binding	E coli Lon inh	GLD-1 TGE inh	MCL1 BIM primary	EBV gp42 inh	BCLXL inh
Cc1ccc(S(=O)(=O)C(C#N)c2nc3ccccc3nc2N2CCN(C)CC2)cc1 (stereo not drawn)	-0.2	-6.6	4.7	9.2	-1.2	8.1
CSCC(C)N1CCC(n2nccc2NC(=O)c2ccc3c(c2)OCO3)CC1 (stereo not drawn)	-3.3	5.1	18.6	22.2	.	26.5
O=c1c(-c2ccccc2)coc2c(CN3CCCC3)c(O)ccc12	2.1	-1.5	4.3	6.3	-14.8	1.4
Cc1ccc(SCC(=O)OCc2csc(CC(=O)Nc3ccccc3C)n2)cc1C	.	-8.1	0.1	-14.9	.	-3.3
O=c1[nH]c(CSc2ncccn2)nc2c1cnn2-c1ccccc1	-26.4*	-11.4	-6.5	5.5	0.9	4.0
C=CC1=C(C(=O)O)N2C(=O)[C@@H](NC(=O)/C(=N\O)c3csc(N)n3)[C@H]2SC1 (stereo in doubt)	-25.6*	-1.0	11.3	23.9	.	7.0
O=C(Nc1ccc(O)c(-c2nc3ccccc3s2)c1)c1cccs1	-2.4	5.6	2.0	0.8	-10.2	4.6
O=C(NC1CCCCC1)c1cccc2c1C(=O)c1ccc(N3CCC(Cc4ccccc4)CC3)cc1S2(=O)=O	.	-378.9	62.1*	.	.	.
Cc1c(C=N)c(O)n(C)c(=O)c1C#N	-2.4	3.3	-12.1	-1.8	10.0	0.1
CC1=CC(=C(C#N)c2nc3ccccc3s2)C=C(C)N1c1ccc(F)cc1	1.5	-3.3	3.0	-7.9	179.9*	5.9
Cc1cccn2c(=O)c(/C=C(\C#N)S(=O)(=O)c3ccccc3)c(N3CCN(Cc4ccccc4)CC3)nc12	0.7	9.8	10.1	30.6	.	30.6*
CN1CCc2c(sc3c2C(=O)NC(c2ccco2)N3)C1 (stereo not drawn)	-5.5	-2.6	9.3	39.8	-23.2	37.6*
Cc1cccc[n+]1C1C(c2ccccc2)C(C#N)=C(C(=C=[N-])C#N)NC1(O)C1CC1 (stereo not drawn)	-0.5	5.9	18.4	32.6	-4.4	43.6*
Nc1cc(=O)nc(SCC(=O)Nc2ccccc2Cl)n1-c1ccccc1	0.1	-2.8	6.0	3.9	-12.2	1.1
CNC[C@H]1Oc2ccc(NC(=O)Nc3ccccc3)cc2CC(=O)N([C@H](C)CO)C[C@H]1C	.	-33.5	-8.8	.	.	.
N=C1C(c2nc3ccccc3[nH]2)=C(O)CN1c1ccc(CC(=O)O)cc1	-84.9*	-16.7	-2.5	11.9	-10.0	16.0
COc1cccc(-n2cnnc2SC(C)C(=O)NC2CCCC2)c1 (stereo not drawn)	.	2.6	-0.1	5.0	.	-2.2
COc1ccc(N(C(=O)CCl)C(C)(C(=O)Nc2c(C)cccc2C)c2ccccn2)cc1 (stereo not drawn)	-30.4*	-14.2	-0.2	0.7	-16.9	1.8
O=C(O)c1cc(-c2ccco2)nn1-c1ccc(Cl)cc1	-0.9	-20.0	.	.	27.5	.
Brc1ccc(Nc2nc3ccccc3n3nnnc23)cc1	-1.3	.	2.6	17.2	11.0	11.7
O=c1c2ccccc2sc2ccc(NCCCN3CCOCC3)cc12	-2.4	-46.4	36.4*	18.5	.	15.0
CC(=O)Nc1ccc(S(=O)(=O)NNC(=O)C(=O)NNc2ccccn2)cc1	-45.3*	7.1	7.9	10.4	-7.5	1.8
CCOC(=O)c1c(-c2ccc(C)o2)csc1NC(=S)NC(=O)c1cccs1	-33.9*	-0.4	14.0	13.4	-14.7	9.9
CCOC(=O)c1ccccc1NC(=O)CSc1nc2[nH]ncc2c(=O)[nH]1	-0.6	-1.3	4.9	-1.8	.	6.5
COc1ccc2nc(SCC(=O)Nc3nonc3C)[nH]c2c1	-32.0*	-6.5	-1.9	-5.0	-8.3	0.0
SMILES	MEX-5 binding	E coli Lon inh	GLD-1 TGE inh	MCL1 BIM primary	EBV gp42 inh	BCLXL inh
Cc1ccccc1OCC(=O)Nc1cccc(S(=O)(=O)NC2=NCCC2)c1	.	-3.5	8.7	4.9	.	5.4
O=C(NCc1ccc2c(c1)OCO2)c1cc2ccccc2o1	0.3	1.6	3.6	3.7	-8.2	4.4
COc1ccc(CC(=O)NCc2ccc3c(c2)cc(C)n3C)cc1OC	-0.8	-2.1	6.5	-0.7	-21.6	2.8
Cc1ccc(C(=O)OCc2nc3ccsc3c(=O)[nH]2)o1	-2.9	-11.2	5.0	4.8	.	1.6
CC(=O)C1=CCC(c2ccc(C)o2)N(S(=O)(=O)c2ccc(C)cc2)C1 (stereo not drawn)	.	16.5	.	.	.	.
CC1=CC(=C2N=C(c3ccccc3)OC2=O)C=C(C)O1	-35.0*	39.0*	1.8	3.0	-55.3	10.7
CC(C)N(C(=O)C[n+]1ccc(/C=N/O)cc1)C(C)C	-0.4	-276.5	5.6	-3.2	76.6*	0.8
Nc1nccnc1C(=O)OCC(=O)NCCc1ccc(S(N)(=O)=O)cc1	0.1	10.0	27.4	36.6	.	35.2*
CCN(CC)C(=O)CSc1nc2c(sc(=S)n2-c2ccccc2)c(=O)n1Cc1ccco1	1.2	-0.2	-0.7	4.9	-11.0	50.2*
O=C(N=Nc1c(O)[nH]c2ccc([N+](=O)[O-])cc12)c1cc(-c2ccccc2Cl)nc2ccccc12	0.7	-3.7	-3.1	4.5	72.9*	-0.1
CC(C)(C)NC(=O)c1sccc1C(=O)O	-4.1	-1.9	-5.6	-0.2	99.9*	5.0
C=CCn1c(=N)n(CC(O)c2ccco2)c2ccccc21 (stereo not drawn)	-1.3	4.1	15.1	30.7	4.5	33.8*
COc1cc([N+](=O)[O-])ccc1-c1ccc(/C=N/NC(=O)c2ccccc2O)o1	1.8	.	.	.	66.7*	.
COc1ccc(C(=O)N/N=C/c2c[nH]c3ccccc23)cc1	1.3	-3.6	-1.0	10.7	.	3.1
O=C(Nc1ccn(CCOC(=O)c2ccccc2)c(=O)n1)c1ccccc1	.	-3.1	.	.	.	.
CCN(CC)CCNC(=O)c1ccc(NC(=O)c2ccc3c(c2)CCC3)cc1	-0.4	-5.1	14.2	22.3	.	47.6*
Nn1c(SCC(=O)NC(=O)NCc2ccco2)nnc1-c1ccc(OC(F)F)cc1	0.0	-13.0	-2.7	4.5	62.3*	-12.4
O=C(NNC(=O)c1ccccc1O)c1ccc(S(=O)(=O)Nc2ccccc2F)cc1	-25.9*	-9.2	7.9	6.3	.	2.2
Clc1ccc2c(c1)C1OCCC1C(c1ccco1)N2 (stereo not drawn)	-2.7	-0.9	27.1	31.4	-16.9	32.2*
Cc1ccccc1NC(=O)CSc1n[nH]c(-c2ccco2)n1	0.5	2.2	-2.4	3.8	-2.9	1.0
CCN(CC)C(=O)C1=C(C)NC(=O)NC1c1c(F)cccc1Cl (stereo not drawn)	0.4	2.8	5.0	-1.2	-10.8	-4.1
CC1=CC(C)(C)Nc2ccc(OC(=O)CN3C(=O)c4ccccc4C3=O)cc21	-1.3	-2.3	2.9	-3.3	2.1	0.5
CC(C)NC(=NCc1ccc(Cl)cc1Cl)Nc1ccccc1	0.0	-8.9	11.4	8.6	.	4.0
